Test results reported in PubChem BioAssay AID2253 (Southern Research Specialized Biocontainment Screening …, 2010).
The campaign covered roughly 2,200 compounds. About 1,300 (59%) were called active. So high a share suggests a set chosen from earlier hits. Not all results are given here. Measured potencies and affinities stand elsewhere. A number with no mark means an inactive call. No rule for the calls is given here.

Assay: human monocytic cell viability reduction – S. typhimurium screen hits, cytotoxicity control for Salmonella PhoP regulon inhibitors, dose response (AID 2253)
Conditions: THP-1 viability, CellTiter-Glo luminescence, 72 h; series mostly up to 50 µM; viability: at the top concentration

Compound	viability
[O-]/[N+](=C\c1ccncc1)c1ccccc1	99.6%
BrC(=C\c1ccccc1)/C=N/N1CCN(c2ccccn2)CC1	91%
COC(=O)c1sc2ccccc2c1-n1cccc1C(=O)C(=O)Nc1ccc(Cl)cc1	85.5%
O=C1CCCc2c1cc(C(=O)NCc1ccco1)c(=O)n2-c1ccc(Cl)cc1	99.9%
CC(=O)c1cccc(NC(=O)NCc2ccco2)c1	83.1%
CCCCN(C)C(=O)c1cn(C)c2ccc(S(=O)(=O)N(C)C)cc2c1=O	98.4%
CO[C@H]1/C=C/O[C@@]2(C)Oc3c(C)c(O)c4c(O)c(c(C=NN5CCN(C)CC5)c(O)c4c3C2=O)NC(=O)/C(C)=C\C=C\[C@H](C)[C@H](O)[C@@H](C)[C@@H](O)[C@@H](C)[C@H](OC(C)=O)[C@@H]1C	84.4%
O=Cc1cccn1Cc1ccccc1[N+](=O)[O-]	111%
COC(=O)C1C(=O)C=C(N2CCOCC2)CC1(C)C (centres undefined)	90.5%
O=c1c2oc3ccccc3c2ncn1Cc1ccc(Cl)cc1	104%
CSc1nnc(NC(=O)CCc2ccccc2)s1	83.4%
CN1CCCC(OC(=O)CCCC(=O)OC2CCCN(C)C2)C1 (centres undefined)	96.3%
O=C(Oc1ccc[nH]c1=O)c1cc([N+](=O)[O-])cc([N+](=O)[O-])c1	99.9%
CC(C)Cc1nc2ccc(N)cc2[nH]1	95.7%
Cc1ccc2nc(C(F)OC(F)(F)F)[nH]c2c1 (centres undefined)	83.4%
O=C(O)CCC(=O)NCC1OCCc2ccccc21 (centres undefined)	93.2%
CCn1cc(C(=O)O)c(=O)c2cc(OC)ccc21	81.6%
O=C(CSc1nc2[nH]ncc2c(=O)[nH]1)N1CCCCC1	98.4%
C#CCOc1ccc(Cl)cc1/C=N/O	92.4%
CC1CCCCN1Cc1cnc(Cl)s1 (centres undefined)	93.5%
CCN(CC)S(=O)(=O)c1cccc(C(=O)NC(Cc2c[nH]c3ccccc23)c2nnc3n2CCC3)c1 (centres undefined)	88.5%
O=C(N/N=C/c1ccco1)c1cccc(S(=O)(=O)Nc2ccccc2Cl)c1	87.6%
CC(=O)Oc1ccc(C(=O)[C@H]2[C@H]3C(=O)N(c4ccc5ccccc5c4)C(=O)[C@H]3[C@@H]3C=CC=NN32)cc1	90.4%

Compound	viability
O=C(CSc1nnc(-c2ccccc2)n1-c1ccc(Cl)cc1)NC1CCS(=O)(=O)C1 (centres undefined)	87.2%
O=C(CSc1nnc2c(Cl)cc(Cl)cn12)NC1CCS(=O)(=O)C1 (centres undefined)	102%
COc1ccc(-c2ccc3c(N)c(C(=O)c4cccc(OC)c4)sc3n2)cc1	101%
COc1cccc(-c2nnc(SCC(=O)Nc3ccc(OC)c(OC)c3)n2N)c1	114%
COc1ccc(NC(=O)CCNS(=O)(=O)c2ccc3c(c2)CCC(=O)N3)cc1	102%
O=c1[nH]c2ccccc2n2c(=S)[nH]nc12	108%
CCn1ncc(/C=C/C(=O)NCc2cn(C)nc2C)c1C	89%
COc1ccc(C(=O)N2CCN(C(=O)c3ccco3)CC2)cc1OC	109%
COc1ccc(OC)c(S(=O)(=O)N(C)CC(=O)N2CCc3ccccc3C2)c1	93.7%
Nc1nc(CSc2nc3ccccc3[nH]2)nc(N2CCOCC2)n1	83.1%
O=C(NC1CCCC1)c1ccc(Cl)s1	93.1%
Cc1cc(-c2csc(NC(=O)c3ccccc3C(F)(F)F)n2)c(C)n1Cc1ccccc1	86.9%
O=C(OCc1nnc(-c2ccccc2)o1)c1ccc(S(=O)(=O)NCc2ccco2)cc1	88.5%
COC(=O)c1cccc(NC(=O)CCCOc2ccccc2)c1	97.7%
COC(=O)c1ccccc1NC(=O)NCc1ccc2c(c1)OCO2	90%
O=C(Cn1nc(Cc2cccnc2)c2ccccc2c1=O)NCc1ccc2c(c1)OCO2	89.3%
CC(C)(C)c1ccc(C2CC2C(=O)N/N=C\c2cc3ccccc3nc2Cl)cc1 (centres undefined)	95%
CCn1c(SCC(=O)N2CCCCC2)nc(O)cc1=O	95.8%
O=C(NCc1cccnc1)c1cc2ccccc2oc1=O	91.9%
CCCc1cc(C(=O)Cc2ccc(C(=O)OCC)o2)c(O)cc1O	84.2%
CCOC(=O)N1CCN(c2nc(C)c3c(n2)CCCC3=O)CC1	93%
CCCCn1c(-c2ccccc2)nc2c(=O)n(C)c(=O)[nH]c21	93.3%
CCN(CC)CCNC(=O)c1cn(CC)c2cc(N3CCN(C(=O)c4ccco4)CC3)c(F)cc2c1=O	99.3%

Compound	viability
O=C1C2CCCN2c2ccc(S(=O)(=O)N3CCOCC3)cc2N1Cc1ccccc1F (centres undefined)	87.7%
Cc1ccc(Oc2ccc3c(c2)C(=O)N(c2ccc(S(=O)(=O)Nc4nccs4)cc2)C3=O)cc1	92.7%
CCCS(=O)(=O)N1CCCC(C(=O)N2CCN(c3ccccn3)CC2)C1 (centres undefined)	95.6%
N=c1scc(-c2ccccc2)n1/N=C/c1ccco1	89.4%
CCCCn1c(O)c(C(CC)=Nc2ccc3c(c2)CCC3)c(=O)[nH]c1=O	88.6%
Cc1cccc(-n2c(N)cc(=O)[nH]c2=S)c1	94.4%
O=C(O)C1CC=CCC1C(=O)NC12CC3CC(CC(C3)C1)C2 (centres undefined)	99.5%
COC(=O)c1cc(C#N)c(Oc2ccccc2OC)nc1C	90.4%
CN(CCO)Cc1csc2ccc(Br)cc12	95.3%
CCn1c(CNC(=O)c2cccc(C)c2)nc2ccccc21	98.8% [at 25 µM]
Cc1ccc(C)n1-c1cc([N+](=O)[O-])ccc1-n1ccnc1	91.1%
Nc1c(-c2ccccc2)cnn1-c1cccc([N+](=O)[O-])c1	98.2% [at 25 µM]
CCOC(=O)c1c(NC(=O)Nc2ccc(C)cc2)sc2c1CCN(C)C2	82.3%
CC(C)(C)C1CCc2c(sc(NC(=O)c3cccs3)c2C(=O)N2CCCCC2)C1 (centres undefined)	80.1%
NC(=O)c1c(NC(=O)CN2C(=O)CCC2=O)sc2c1CCCCC2	101%
C=CCN=C(NC#N)SCc1ccccc1Cl	80.6%
O=c1cc(-c2ccc([N+](=O)[O-])cc2)nc2cc(-c3ccc(Cl)cc3)[nH]n12	92.6%
COC(=O)c1ccc2c(=O)n(CCN3CCOCC3)c(SCC(=O)C(C)(C)C)nc2c1	90.6%
COc1ccc(CN2CCOCC2)cc1Br	105%
Cc1ccc(C(=O)Oc2cccc(NC(=O)c3cccs3)c2)cc1S(=O)(=O)N1CCOCC1	81.4%
CC(C)Cc1oc(C(=O)O)cc1CN1CCOCC1	86.2%
N#Cc1ccc(COC(=O)c2ccc3c(=O)[nH]c(CN4CCOCC4)nc3c2)cc1	83.8%
CCOC(=O)c1c(C)[nH]c(C)c1C(=O)COC(=O)/C=C/c1cccc(F)c1	84.6%
